Assay [1] addresses N-terminal Xaa-Pro-Lys N-methyltransferase 1 (Homo sapiens) (UniProt Q9BV86). Kind of assay: qHTS Assay for Inhibitors of N-terminal methyltransferase 1 (NTMT1): LOPAC validation of the NTMT1 SAHH-coupled ThioGlo3 Assay (AID 1347143).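 Note: SAH from peptide methylation measured as thiol fluorescence via SAHH coupling and ThioGlo3; nearly all actives have a fitted effect of over 70% in size.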 Note: potency is the fitted concentration of half-maximal effect. Put shortly:
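Steps: dispense 125nM NTMT1; pin-transfer test compounds at several concentrations, with 1uM RCC1-6 peptide as control; incubate 1 min; start with reagent holding 100uM SAM, 10uM SAHH, 15uM ThioGlo3; read at 0 and 30 min.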
A general note: Quantitative high-throughput screening tests each substance at several concentrations.

Assay [2] deals with Zika virus NS2B-NS3 protease (unlinked). Kind of assay: Optimization of GU AMC qHTS for Zika virus inhibitors: Unlinked NS2B-NS3 protease assay (AID 1347151). Note: series mostly up to about 52 µM; nearly all actives have a fitted effect of over 80% in size. In short, it runs like this:
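Noncovalent NS2B hydrophilic domain–NS3 protease complex (25 nM final) in 10 mM Tris-HCl pH 8.0, 0.01% Tween 20; AMC substrate, room temperature 15 min (~20% conversion); fluorescence change normalized, 4-parameter Hill fit.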

In assay [3] the test system is Zika virus NS2B-NS3 protease. Put plainly: Primary screen GU AMC qHTS for Zika virus inhibitors (AID 1347154). Note: nearly all actives have a fitted effect of over 70% in size. In short, it runs like this:
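Unlinked Zika NS2B hydrophilic domain–NS3 protease complex at 25 nM in 10 mM Tris-HCl pH 8.0, 0.01% Tween 20, with an AMC peptide substrate. Fluorescence change (340/450 nm) over 15 min at room temperature, normalized to controls, fitted to 4-parameter Hill.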

Our source for the Potency, outcome and activity change, negative = inhibition values is PubChem BioAssay (NCATS).

SMILES strings stand for the structures. Inconclusive results are not listed. Where a call stands in place of a potency, no number is given. A number with no mark means an inactive call. Calls of active or inactive are those of the source. Calls come from the whole dose curve; as a rule, active = well fitted curve in the direction sought with a large enough effect; inconclusive = small, poorly fitted or top-dose-only effect, or another doubt; inactive = no such curve, though single readings can be large; an effect the other way counts as inactive or inconclusive.

Chain of N-terminal Xaa-Pro-Lys N-methyltransferase 1 (Homo sapiens) (Q9BV86 whole entry, looked up): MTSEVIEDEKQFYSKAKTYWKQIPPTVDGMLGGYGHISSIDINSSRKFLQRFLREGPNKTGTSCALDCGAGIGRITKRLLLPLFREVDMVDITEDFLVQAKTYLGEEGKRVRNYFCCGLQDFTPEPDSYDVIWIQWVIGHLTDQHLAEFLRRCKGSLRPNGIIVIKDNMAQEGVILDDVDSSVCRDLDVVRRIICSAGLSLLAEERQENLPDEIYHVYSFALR

For the compound `CCC(=O)c1ccc2c(c1)N(CCCN(C)C)c1ccccc1S2`, the Potency in assay [1] is 39.8 µM (active). In addition, in assay [2], the Potency result was “inactive”. In addition, in assay [3], the result was inactive.
Turning to `N[C@@H](COP(=O)(O)O)C(=O)O`, the Potency result in assay [1] and in assay [2] was “inactive” in each case. Further, the call in assay [3] was inactive.
Consider `O=C(CCCN1CCC(O)(c2cccc(C(F)(F)F)c2)CC1)c1ccc(F)cc1`, for which the Potency entry in assay [1] and in assay [2] was “inactive” in each case. Moreover, in assay [3], the compound was classed as inactive.
As to `O=c1[nH]c(=O)n([C@H]2C[C@H](O)[C@@H](CO)O2)cc1Br`, the Potency result in assay [1] and in assay [2] was “inactive” each time. The call in assay [3] was inactive.
In the case of `NC/C=C/C(=O)O`, the Potency result in assay [1] and in assay [2] was “inactive” throughout. Further, the compound was called inactive in assay [3].
Turning to `CN=C(NC#N)NCCSCc1nc[nH]c1C`, the Potency result in assay [1] and in assay [2] was “inactive” in each case. In addition, in assay [3], the call was inactive.
For the compound `CCOC(=O)C1=C(C)NC(C)=C(C(=O)OC)C1c1cccc([N+](=O)[O-])c1` (stereo not given), the Potency result in assay [1] and in assay [2] was “inactive” in each case. For the same compound, in assay [3], the compound was called inactive.
With `NC(=O)c1cn(Cc2c(F)cccc2F)nn1`, the Potency entry in assay [1] and in assay [2] was “inactive” in each case. Also, in assay [3], the compound was classed as inactive.
As for `NC(Cc1ccc(Cl)cc1)C(=O)O` (stereo not given), the Potency result in assay [1] and in assay [2] was “inactive” each time. Also, the activity change, negative = inhibition in assay [3] was -1.34% [at 0.59 µM].
`COc1ccc(CCN(C)CCCC(C#N)(c2cc(OC)c(OC)c(OC)c2)C(C)C)cc1OC` (stereo not given): the Potency entry in assay [1] and in assay [2] was “inactive” each time. For the same compound, in assay [3], the result was inactive.
In the case of `NC(=O)N1c2ccccc2C=Cc2ccccc21`, the Potency result in assay [1] and in assay [2] was “inactive” each time.
For the compound `O=C(O)CCCCCCCC(=O)O`, the Potency entry in assay [1] and in assay [2] was “inactive” throughout. Also, in assay [3], the compound was classed as inactive.
Take `COCCc1ccc(OCC(O)CNC(C)C)cc1` (stereo not given): the Potency result in assay [1] and in assay [2] was “inactive” throughout.
On to `Cc1ccc(/C(=C\CN2CCCC2)c2ccccn2)cc1`, for which the Potency entry in assay [1] and in assay [2] was “inactive” in each case. Further, in assay [3], the call was inactive.
For the compound `CN(C)C(=O)Oc1cccc([N+](C)(C)C)c1`, the Potency result in assay [1] and in assay [2] was “inactive” in each case. Further, in assay [3], the outcome was inactive.
`CN(C)[C@@H]1C(=O)C(C(N)=O)=C(O)[C@@]2(O)C(=O)C3=C(O)c4c(O)ccc(Cl)c4[C@@H](O)[C@H]3C[C@@H]12`: in assay [1], the Potency is 56.2 µM (active). Moreover, the Potency result in assay [2] was “inactive”. In addition, the call in assay [3] was inactive.
For the compound `C(=C\c1ccccc1)/CN1CCN(C(c2ccccc2)c2ccccc2)CC1`, the Potency entry in assay [1] and in assay [2] was “inactive” throughout. Besides, the outcome in assay [3] was inactive.
Take `CC(=O)OCC1=C(C(=O)O)N2C(=O)[C@@H](NC(=O)Cc3cccs3)[C@H]2SC1`: the Potency entry in assay [1] and in assay [2] was “inactive” each time. Also, the compound was classed as inactive in assay [3].
For the compound `CCN(CC)CCNC(=O)c1cc(S(C)(=O)=O)ccc1OC`, the Potency entry in assay [1] and in assay [2] was “inactive” throughout. Also, the call in assay [3] was inactive.
As for `CC(C)(Oc1ccc(CCNC(=O)c2ccc(Cl)cc2)cc1)C(=O)O`, the Potency entry in assay [1] and in assay [2] was “inactive” throughout. The call in assay [3] was inactive.
`CC[N+](C)(C)c1cccc(O)c1`: the Potency entry in assay [1] and in assay [2] was “inactive” throughout.
`O=C(CCNNC(=O)c1ccncc1)NCc1ccccc1`: the Potency result in assay [1] and in assay [2] was “inactive” each time.
As to `Cc1nc2c([nH]1)c(=O)n(C)c(=O)n2Cc1ccco1`, the Potency result in assay [1] and in assay [2] was “inactive” each time. For the same compound, the compound was classed as inactive in assay [3].
As for `CC(C)COCC(CN(Cc1ccccc1)c1ccccc1)N1CCCC1` (stereo not given), in assay [1], the Potency is 50.1 µM (active). Moreover, the Potency result in assay [2] was “inactive”.
The matching figures for `C[C@]12CCC(=O)C=C1CC[C@@H]1[C@@H]2C(=O)C[C@@]2(C)[C@H]1CC[C@]2(O)C(=O)CO`: “inactive” and “inactive”.
`CC(=O)Oc1cc(C(C)C)c(OCCN(C)C)cc1C`: the Potency entry in assay [1] and in assay [2] was “inactive” in each case.
In the case of `c1ccc2c(c1)CCCC2C1=NCCN1` (stereo not given), the Potency result in assay [1] and in assay [2] was “inactive” each time. The compound was classed as inactive in assay [3].
`CCCOc1ccccc1-c1nc2n[nH]nc2c(=O)[nH]1`: the Potency entry in assay [1] and in assay [2] was “inactive” in each case. Besides, in assay [3], the compound was classed as inactive.
Take `CCCCCN(CCCCC)C(=O)C(CCC(=O)O)NC(=O)c1ccc(Cl)c(Cl)c1` (stereo not given): the Potency result in assay [1] and in assay [2] was “inactive” throughout. For the same compound, the compound was classed as inactive in assay [3].
With `NS(=O)(=O)c1cc2c(cc1Cl)NC(C1CC3C=CC1C3)NS2(=O)=O` (stereo not given), the Potency entry in assay [1] and in assay [2] was “inactive” each time. Also, the result in assay [3] was inactive.
As for `CC(=O)Nc1nnc(S(N)(=O)=O)s1`, the Potency entry in assay [1] and in assay [2] was “inactive” each time. Also, the compound was classed as inactive in assay [3].
`C=CCc1ccccc1OCC(O)CNC(C)C` (stereo not given): the Potency result in assay [1] and in assay [2] was “inactive” each time. In addition, the compound was called inactive in assay [3].
In the case of `C[C@H](CS)C(=O)N1CCC[C@H]1C(=O)O`, the Potency entry in assay [1] and in assay [2] was “inactive” in each case. Also, the result in assay [3] was inactive.
Take `COc1ccc([C@@H]2Sc3ccccc3N(CCN(C)C)C(=O)[C@@H]2OC(C)=O)cc1`: the Potency entry in assay [1] and in assay [2] was “inactive” in each case. Also, the compound was classed as inactive in assay [3].
As to `CCCN1C[C@H](CSC)C[C@@H]2c3cccc4[nH]cc(c34)C[C@H]21`, the Potency result in assay [1] and in assay [2] was “inactive” throughout. Besides, the compound was classed as inactive in assay [3].
Turning to `O=C(O)CP(=O)(O)O`, the Potency entry in assay [1] and in assay [2] was “inactive” throughout. The outcome in assay [3] was inactive.
For `NC(=O)c1ncn([C@@H]2O[C@H](CO)[C@@H](O)[C@H]2O)c1O`, the Potency result in assay [1] and in assay [2] was “inactive” in each case. Besides, the compound was classed as inactive in assay [3].
Take `CN(C)CC[C@@H](c1ccc(Br)cc1)c1ccccn1`: the Potency entry in assay [1] and in assay [2] was “inactive” each time. The compound was called inactive in assay [3].
On to `COc1cc(Cc2cnc(N)nc2N)cc(OC)c1OC`, for which the Potency entry in assay [1] and in assay [2] was “inactive” in each case. The result in assay [3] was inactive.
